Pf growth 96h – Primary qHTS for delayed death inhibitors of the malarial parasite plastid, 96 hour incubation; P. falciparum luciferase reporter growth, 96 h; Potency, µM (titrated, usually from 28.7 µM), without a hit: at the highest dose activity change, negative = inhibition, usual class: inhibitors; actives 6.9% (n = 320,000); AID 504834, 2011; active = well fitted inhibition curve with a large enough effect; inconclusive = small, poorly fitted or top-dose-only effect, or another doubt; inactive = no such curve, though single readings can be large or run the other way; note: potency is the fitted concentration of half-maximal effect; % is set by controls: 0 for no effect and ±100 for the full control effect
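Compounds incubated with erythrocytes infected by luciferase-expressing P. falciparum (2% hematocrit, 0.05% parasitemia final) for 96 hours, 37 C in 5% CO2. Growth inhibition scored as decreased luciferase luminescence.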
CHX counter – Cycloheximide Counterscreen for Small Molecule Inhibitors of Shiga Toxin; AID 2314, 2010; cell reporter, cycloheximide protein synthesis inhibition counterscreen; max response, %; actives 12% (n = 300,000); in the data active = max response mostly above about 13%, no sharp cut-off; inactive = mostly below about 14%; note: read at 38.3 µM for the half of the compounds with a filed dose; 0% is about no effect
SARS PLpro yeast – qHTS of Yeast-based Assay for SARS-CoV PLP; S. cerevisiae expressing SARS-CoV PLpro, growth rescue; Potency, µM (top dose mostly 32.9 µM), without a hit: at the top dose activity, positive = growth rescue, actives largely listed as activators; actives 0.19% (n = 330,000); AID 485353, 2010; note: potency is the fitted concentration of half-maximal effect; 0% is about no effect; nearly all actives have a fitted effect of over 55% in size
NS1 inh – qHTS Assay for Inhibitors of Influenza NS1 Protein Function; Potency, µM (series often up to 46.1 µM), without a hit: top-dose activity, positive = more growth; AID 2326, 2010; actives 0.4% (n = 270,000); note: potency is the fitted concentration of half-maximal effect; actives are rising curves; nearly all actives have a fitted effect of over 50% in size
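In this qHTS, NS1 from influenza A is expressed in budding yeast, where it slows growth. Cells are switched from glucose to 2% galactose medium (pH 6.0, -URA), treated with compound, and growth recovery is read at OD600.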
Pf growth 48h – Primary qHTS for delayed death inhibitors of the malarial parasite plastid, 48 hour incubation | P. falciparum luciferase growth in erythrocytes, 48 h | Potency, µM (top dose mostly 28.7 µM), for the others: top-dose activity change, negative = inhibition, actives largely listed as inhibitors | actives 5.9% (n = 310,000); active = well fitted inhibition curve with a large enough effect; inconclusive = small, poorly fitted or top-dose-only effect, or another doubt; inactive = no such curve, though single readings can be large or run the other way; note: potency is the fitted concentration of half-maximal effect; % is set by controls: 0 for no effect and ±100 for the full control effect
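First compound was added to culture medium, then infected red cells at 0.1% parasitemia and 2% hematocrit (final). After incubation at 37 C under 5% CO2, luciferase detection reagent was dispensed and light output recorded.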
Shiga toxin inh – A qHTS for Small Molecule Inhibitors of Shiga Toxin | inhibition, % at 38.7 µM | Vero cells, Shiga toxin protein synthesis inhibition reporter | actives 9.2% (n = 290,000); in the data active = inhibition mostly above about 28%, no sharp cut-off; inactive = mostly below about 43%; note: 0% is about no effect
Numbers without * were called inactive; ? = inconclusive; . = not tested or not shown; + = active, no number; [ ] = dose if it differs, or a comment. Rows were chosen to be rich in hits. Some 21% of all compounds tested hit in one or more screens of this group. Unless noted, calls come from the whole dose curve.

SMILES	Pf growth 96h	CHX counter	SARS PLpro yeast	NS1 inh	Pf growth 48h	Shiga toxin inh
COc1ccccc1CC(=O)Nc1ccc2c(C)cc(=O)oc2c1	-15%	2	-6%	20%	9%	12
CC1CCCN(c2nc(N(C)c3ccccc3)nc(N)c2[N+](=O)[O-])C1 (centres undefined)	10%	20*	-1%	-8%	-2%	36
CCOC(=O)c1cc(-c2ccccc2)n(CC2CC(c3ccc(OC)cc3)=NO2)n1 (centres undefined)	-27%	2	-4%	-48%	-17%	-3
O=C(Nc1nc(-c2ccc(S(=O)(=O)N3CCOCC3)cc2)cs1)c1ccccc1	8.3µM*	-2	5%	10%	8.3µM*	-9
Cc1cc(OCCOCCNCc2ccccc2)ccc1C(C)C	7.4µM*	-2	-5%	-25%	?	.
COc1ccc(C2c3sc(=O)[nH]c3SC3C4CCC(C4)C23)cc1OC (centres undefined)	9.3µM*	1	-36%	20%	?	2
CN(C)c1ccc(/C=C2/NC(=O)NC2=O)cc1	?	25*	4%	10%	88%	+
O=C(O)CCCC(=O)Nc1ccc(-n2ccc(C(F)(F)F)n2)cc1	16%	-2	-2%	2%	4%	-10
Cc1cc(C)n(CCc2nc(-c3cccs3)cs2)n1	4%	12	23%	-3%	7%	40*
O=Cc1ccc(OCc2ccc3ccccc3c2)cc1	?	54*	1%	-17%	36%	.
Nc1nnc(SCc2cccc(C(F)(F)F)c2)s1	-27%	11*	-4%	-3%	29%	18
COc1ccc2c(c1)CC/C(=C/c1ccncc1)C2=O	259%	32*	-61%	-18%	-12%	54
Cc1sc(NC(=O)C(C)C)c(C(=O)Nc2ccccc2)c1C	-26%	-1	-8%	-19%	6%	11
Cc1ccc(/C=C/C(=O)Nc2nn[nH]n2)o1	?	-3	-15%	7%	13%	-8
O=C(CSc1ncnc2ccccc12)c1ccco1	5%	25*	0%	4%	97%	57
CC(=O)c1c(C)[nH]c(C(=O)Nc2cc(C)ccc2C)c1C	2%	-3	-8%	0%	.	-14
CN(C)S(=O)(=O)c1cccc(NC(=S)N(CCC#N)Cc2cccnc2)c1	2%	-3	-3%	.	-6%	-4
CCO[C@H]1OC(C(=O)N2CCN(Cc3ccc4c(c3)OCO4)CC2)=C[C@@H](c2ccc3c(c2)OCO3)[C@@H]1CCCO	13µM*	-1	0%	-7%	5.9µM*	-3
CCN(CC)C(=N)N1c2ccccc2CCC1C (centres undefined)	?	5	2%	.	8%	-19
Cc1cccc(N2CCN(C(=O)C(C)C)CC2)c1C	.	-1	-36%	-103%	-13%	-13
O=C(Cn1cncn1)N/N=C/c1cccc(Cl)c1	15%	-1	-3%	2%	6%	6
COC(=O)c1cc(O)c(OCc2ccccc2)c(O)c1	26%	18*	-15%	-11%	-21%	15
CCCCOC(=O)Nc1nnc(CC)s1	164%	43*	7%	0%	.	56*
N#Cc1cc2c(nc1SCC(N)=O)CCCCC2	135%	18*	-3%	10%	.	107
C/C(=N\Nc1cccc(C(=O)O)c1)c1ccc(Cl)s1	119%	68*	-16%	.	176%	121*
SMILES	Pf growth 96h	CHX counter	SARS PLpro yeast	NS1 inh	Pf growth 48h	Shiga toxin inh
O=C(NNC(=O)c1cnccn1)c1ccc(Cl)cc1	?	22*	0%	-8%	?	23
COc1ccc(S(=O)(=O)Nc2nc3ccccc3nc2NCC2CCCO2)cc1 (centres undefined)	9%	2	4%	-3%	8%	17
COc1ccc(C(C(C(=O)c2cccs2)N2CCOCC2)N2CCOCC2)cc1OC (centres undefined)	?	16*	1%	7%	19%	11
CCC(=O)Nc1ccc(NC(=O)CCc2ccccc2)cn1	?	-3	-8%	-2%	7%	.
O=C(Nc1cc(Cl)ccc1-n1cncn1)c1cc(S(=O)(=O)N2CCOCC2)ccc1F	-13%	1	4%	-4%	-3%	-2
COc1ccc(-n2ccnc2SCC(=O)NO)cc1	?	-5	1%	.	1.3µM*	-3
CCOc1ccc(CN(C(=O)c2cc3ccccc3oc2=O)C2CCS(=O)(=O)C2)cc1 (centres undefined)	13%	68*	2%	-2%	-1%	111*
Cc1cc(C)n(-c2cc(-n3nc(C)cc3C)ncn2)n1	.	8	?	2%	37%	-3
CC(NC(=O)CN(C)S(=O)(=O)c1ccc(Br)s1)c1ccccc1 (centres undefined)	-12%	36*	2%	-17%	6%	84*
CS(=O)(=O)N1CCN(c2ccc(NC(=O)c3ccc(Br)o3)cc2)CC1	200%	43*	8%	-4%	141%	110*
c1ccc2cc(OCc3nc4ccccc4[nH]3)ccc2c1	-19%	49*	-6%	-4%[9.22 µM]	308%	108*
COc1ccc(N(CC(=O)NCc2cccnc2)S(=O)(=O)c2c(C)nn(C)c2C)cc1	?	-1	-5%	0%	.	13
CC[C@@]12C(=O)N(c3cccc(C)c3)C(=O)N1[C@H](c1ccc(Br)cc1)[C@@H]1C(=O)N(C(C)(C)C)C(=O)[C@@H]12	2.3µM*	-4	2%	17%	3.3µM*	-4
c1ccc(-c2nc(NCCCn3ccnc3)c3ccccc3n2)cc1	8.3µM*	-4	1%	-4%	3.7µM*	12
O=C(Nc1ccc(-n2ccc(C(F)(F)F)n2)cc1)c1cccs1	?	45*	-3%	-46%	?	117*
CC1(C)CC2CC(C)(CN2C(=O)COC(=O)c2ccc(Cl)cc2N)C1 (centres undefined)	-14%	-2	0%	-5%	-7%	-13
CC(=O)NC(Cc1ccccc1C)C(=O)NC1CCN(c2nnnn2-c2ccccc2)CC1 (centres undefined)	?	7	2%	-4%	?	2
COc1cccc(CNc2nc3ccccc3n2C)c1O	22%	35*	-3%	-14%	130%	.
Cc1cc(Cl)ccc1NC(=S)NCc1ccccc1	2%	2	-1%	-12%	-7%	-4
C[n+]1cccc(/C=C\c2ccc3cccc(O)c3n2)c1	.	.	.	-4%	.	.
Cn1c(NNC(=O)C2CCCCC2)cc(=O)n(C)c1=O	-39%	8	2%	.	0%	24
CN(C(=O)CSc1nnc(-c2ccco2)o1)C1CCCCC1	120%	13	0%	-1%	70%	59
C/C(Cn1cnc([N+](=O)[O-])n1)=N\NC(=O)c1ccc(Br)cc1	-12%	18*	2%	5%	11%	44*
COc1ccc(C2=NS(=O)(=O)N(C)C(C(=O)NCc3ccccn3)=C2)cc1OC	8%	2	-5%	5%	4%	-2
COc1ccc(C(=O)NCC2CCCN2S(=O)(=O)c2cccs2)cc1 (centres undefined)	-13%	.	4%	.	-21%	.

Screening results (PubChem BioAssay)
